Screening data as filed in PubChem.
Cycloheximide cs – counter-screen for Shiga toxin inhibitors: cycloheximide protein synthesis inhibition. 300,000 compounds, 12% hits. max response, %. cell reporter, cycloheximide protein synthesis inhibition counterscreen; in the data active = max response mostly above about 13%, no sharp cut-off; inactive = mostly below about 14%; also: read at 38.3 µM for the half of the compounds with a filed dose; 0% is about no effect
Pf growth 96h – inhibits malaria parasite growth, 96 h | P. falciparum luciferase reporter growth, 96 h | Potency, µM (titrated, usually from 28.7 µM), without a hit: at the top dose activity change, negative = inhibition, hits mostly inhibitors | 320,000 compounds, 6.9% hits; also: potency is read from the fitted curve at half-maximal effect; % is scaled to controls: 0 for no effect and ±100 for the full control effect
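P. falciparum expressing integrated firefly luciferase, in erythrocytes at 2% hematocrit, 0.05% parasitemia, incubated with compounds 96 h at 37 C, 5% CO2. Growth inhibition read as loss of luminescence; two-generation exposure targets delayed-death apicoplast inhibitors.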
Shiga inhibitor – inhibitors of Shiga toxin in Vero cells. Vero cells, Shiga toxin protein synthesis inhibition reporter. inhibition, % at 38.7 µM. 290,000 compounds, 9.2% hits; in the data active = inhibition mostly above about 28%, no sharp cut-off; inactive = mostly below about 43%; also: 0% is about no effect
NS1 function inh – influenza NS1 inhibition; 270,000 compounds, 0.4% hits; Potency, µM (top dose mostly 46.1 µM), without a hit: at the highest dose activity, positive = more growth; AID 2326; calls by dose curve; also: potency is read from the fitted curve at half-maximal effect; actives are rising curves; nearly all actives have a fitted effect of over 50% in size
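OD600 was taken as the measure of yeast growth restored by compound in an NS1-expressing S. cerevisiae strain. Cells had been washed out of glucose medium and diluted 1:100 into galactose -URA medium, pH 6.0.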
Pf growth 48h – inhibits P. falciparum growth in the first generation, 48 h; Potency, µM (top dose mostly 28.7 µM), for inactives: at the highest dose activity change, negative = inhibition, usual class: inhibitors; P. falciparum luciferase growth in erythrocytes, 48 h; AID 504832; 310,000 compounds, 5.9% hits; also: potency is read from the fitted curve at half-maximal effect; % is scaled to controls: 0 for no effect and ±100 for the full control effect
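In quantitative HTS format, infected erythrocytes bearing luciferase-reporter parasites were treated for a single generation at 37 C. Luminescence after adding detection reagent served as the growth measure.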
* = called active by the depositor; i = inactive; ? = inconclusive; . = no result shown; + = active, no number; [ ] = remark or other dose. Shown are actives, neighbours in structure and some others; about 21% of the full set was active somewhere. Unless noted, calls follow the shape of the dose curve; as a rule, active = well fitted inhibition curve with a large enough effect; inconclusive = small, poorly fitted or top-dose-only effect, or another doubt; inactive = no such curve, though single readings can be large or run the other way.

SMILES	Cycloheximide cs	Pf growth 96h	Shiga inhibitor	NS1 function inh	Pf growth 48h
O=C(c1ccc(Cl)cc1)C1CCN(CC(=O)N2CCCCC2)CC1	1	?	25	5%	?
Cc1ccc(Nc2nc(-c3ccncc3)cs2)cc1	47*	2%	119*	-7%	403%
CCCOc1ccc(C(=O)CCC(=O)OCC(=O)Nc2ccc(OCC)cc2)cc1	7	54%	21	1%	18%
O=C(COc1ccc2c(c1)oc(=O)c1ccccc12)NCC1CCC(C(=O)O)CC1 (stereo unspecified)	2	37%	-1	8%	4%
COc1ccccc1NC(=O)CCc1nc2ccccc2s1	15*	20%	55	-8%	0%
COc1ccc(/C=N/NC(=O)c2[nH]c3ccc(C)cc3c2-c2ccccc2)c(C(=O)O)c1OC	0	11%	2	16%	12%
CCN(CC)CC(=O)N1CCCC(C(=O)c2ccccc2OC)C1 (stereo unspecified)	11	?	25	4%	1%
Oc1cc(O)c2c(c1)O[C@H](c1ccc(O)c(O)c1)[C@@H](O)[C@@H]2c1c(O)cc(O)c2c1O[C@@H](c1ccc(O)c(O)c1)[C@H](O)C2	.	.	.	-3%	.
O=C(Cc1ccc2c(c1)CCCC2)Nc1ccc2ccccc2c1	43*	13%	+	-11%	29%
CN1CCSc2ccc(C(=O)Nc3cc(F)ccc3F)cc21	54*	334%	81*	-7%	193%
O=C(NCCc1ccccc1)c1ccc2c(c1)OCO2	-1	?	-3	-7%	-17%
CC(NC(=O)C1CCN(C(=O)Nc2ccccc2)CC1)c1ccccc1Cl (stereo unspecified)	.	?	.	.	1%
CC(=O)NCCOc1cccc2ccccc12	7	?	0	1%	32%
O=C(Nc1ccc(OC(=O)c2cccnc2)cc1)c1cccnc1	0	5%	-15	-8%	?
O=C(CN1CCOCC1)Nc1ccc(S(=O)(=O)N2CCCCCC2)cc1	1	.	4	-5%	-22%
Cc1ccc2sc(N(CCCN(C)C)C(=O)c3ccc(S(=O)(=O)N(C)Cc4ccccc4)cc3)nc2c1C	.	12µM*	.	.	10µM*
O=c1[nH]c(=O)n(-c2ccc(F)cc2)c2c1C(C(F)(F)F)(C(F)(F)F)N=C(c1ccc(F)cc1)N2	5	12µM*	-8	-11%	?
COc1ccc(-c2csc(NC(=O)c3ccc(OCC(=O)N4CCOCC4)c(OC)c3)n2)cc1OC	-1	?	19	5%	9.3µM*
CC(C)(C)N(Cc1ccccc1)C(=O)COC(=O)CNS(=O)(=O)c1ccc2ccccc2c1	.	8%	.	.	0%
CN(C(=O)c1ccc(COc2ccccc2Br)o1)c1ccccc1	15*	-20%	27*	.	-27%
O=C(O)c1ccc(Nc2ncnc3c2cnn3Cc2ccccc2)cc1	-3	20%	-11	.	2%
O=C(Cc1ccc(Cl)cc1Cl)NC1CCCCCC1	-2	-24%	14	-5%	-3%
Cc1cnc(C(=O)Nc2ccc(N3CCCCC3)cc2)cn1	32*	219%	84*	.	i
COc1ccccc1-c1cnn2c(NCc3ccccc3)cc(C)nc12	12	?	34	-4%	-10%
CCn1c(SC)nc2c(c1=O)SC(C)C2 (stereo unspecified)	-2	2.3µM*	4	-10%	?
SMILES	Cycloheximide cs	Pf growth 96h	Shiga inhibitor	NS1 function inh	Pf growth 48h
CCc1cccc2c(C#N)cn(CC(=O)NCCOC)c12	-5	-21%	-15	-6%	10µM*
O=C(C1CCCCC1)N1CCN(c2ccnc3cc(Cl)ccc23)CC1	-10	3.3µM*	-9	-34%	1.9µM*
Cn1c(=O)cc(NCCc2ccccc2)[nH]c1=O	-1	10%	-10	10%	12%
Cc1ccc2c(C)c(C(=O)N3CCCCC3CO)oc2c1C (stereo unspecified)	21*	?	67*	-24%	28%
C[C@@H](NCCCc1cccc(C(F)(F)F)c1)c1cccc2ccccc12	.	12µM*	.	.	7.6µM*
Cc1ccc(C(=O)Nc2nc3ccccc3c(=O)s2)cc1	43*	17%	101*	6%	20%
CC(C)N(CCNCC(O)COc1ccc(C(C)(C)c2ccccc2)cc1)C(C)C (stereo unspecified)	9	?	-7	.	?
COc1ccc(C2=NC(C)(C)Cc3cc(OC)c(OC)cc32)cc1OC	-2	?	.	-8%	-1%
CN(C)C(=O)C(Sc1ccc(S(=O)(=O)N2CCCC2)cn1)c1ccccc1 (stereo unspecified)	.	?	.	.	15µM*
CN(C)c1ccc(/C=C/C=C2/SC(=S)N(c3ccccc3)C2=O)cc1	33*	9%	88*	.	119%
